In article PMC12215968 one finds cross-linked residues data, which are given here for 11 substances.

Targets include SPTAN1 (UniProt Q13813); TOP1 (UniProt P11387); VIM (UniProt P08670); YWHAB (UniProt P31946); YWHAE (UniProt P62258); SERBP1 (UniProt Q8NC51); SDHA (UniProt P31040); RPS27A (UniProt P62979); SF3A1 (UniProt Q15459); RPS7 (UniProt P62081).
Experiment in all cases: cross-linking mass spectrometry
Common to all, as to conditions: TSTO, in cells

Sequence of YWHAQ, P27348 (P27348 whole entry): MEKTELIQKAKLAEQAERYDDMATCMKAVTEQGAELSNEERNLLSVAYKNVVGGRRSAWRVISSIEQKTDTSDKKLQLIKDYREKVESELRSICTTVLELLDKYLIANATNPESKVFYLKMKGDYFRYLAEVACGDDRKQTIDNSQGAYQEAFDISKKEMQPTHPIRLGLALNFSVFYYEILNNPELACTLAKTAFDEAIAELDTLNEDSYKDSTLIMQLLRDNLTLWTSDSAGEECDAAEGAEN
Sequence of SPTBN1, Q01082 (Q01082 whole entry): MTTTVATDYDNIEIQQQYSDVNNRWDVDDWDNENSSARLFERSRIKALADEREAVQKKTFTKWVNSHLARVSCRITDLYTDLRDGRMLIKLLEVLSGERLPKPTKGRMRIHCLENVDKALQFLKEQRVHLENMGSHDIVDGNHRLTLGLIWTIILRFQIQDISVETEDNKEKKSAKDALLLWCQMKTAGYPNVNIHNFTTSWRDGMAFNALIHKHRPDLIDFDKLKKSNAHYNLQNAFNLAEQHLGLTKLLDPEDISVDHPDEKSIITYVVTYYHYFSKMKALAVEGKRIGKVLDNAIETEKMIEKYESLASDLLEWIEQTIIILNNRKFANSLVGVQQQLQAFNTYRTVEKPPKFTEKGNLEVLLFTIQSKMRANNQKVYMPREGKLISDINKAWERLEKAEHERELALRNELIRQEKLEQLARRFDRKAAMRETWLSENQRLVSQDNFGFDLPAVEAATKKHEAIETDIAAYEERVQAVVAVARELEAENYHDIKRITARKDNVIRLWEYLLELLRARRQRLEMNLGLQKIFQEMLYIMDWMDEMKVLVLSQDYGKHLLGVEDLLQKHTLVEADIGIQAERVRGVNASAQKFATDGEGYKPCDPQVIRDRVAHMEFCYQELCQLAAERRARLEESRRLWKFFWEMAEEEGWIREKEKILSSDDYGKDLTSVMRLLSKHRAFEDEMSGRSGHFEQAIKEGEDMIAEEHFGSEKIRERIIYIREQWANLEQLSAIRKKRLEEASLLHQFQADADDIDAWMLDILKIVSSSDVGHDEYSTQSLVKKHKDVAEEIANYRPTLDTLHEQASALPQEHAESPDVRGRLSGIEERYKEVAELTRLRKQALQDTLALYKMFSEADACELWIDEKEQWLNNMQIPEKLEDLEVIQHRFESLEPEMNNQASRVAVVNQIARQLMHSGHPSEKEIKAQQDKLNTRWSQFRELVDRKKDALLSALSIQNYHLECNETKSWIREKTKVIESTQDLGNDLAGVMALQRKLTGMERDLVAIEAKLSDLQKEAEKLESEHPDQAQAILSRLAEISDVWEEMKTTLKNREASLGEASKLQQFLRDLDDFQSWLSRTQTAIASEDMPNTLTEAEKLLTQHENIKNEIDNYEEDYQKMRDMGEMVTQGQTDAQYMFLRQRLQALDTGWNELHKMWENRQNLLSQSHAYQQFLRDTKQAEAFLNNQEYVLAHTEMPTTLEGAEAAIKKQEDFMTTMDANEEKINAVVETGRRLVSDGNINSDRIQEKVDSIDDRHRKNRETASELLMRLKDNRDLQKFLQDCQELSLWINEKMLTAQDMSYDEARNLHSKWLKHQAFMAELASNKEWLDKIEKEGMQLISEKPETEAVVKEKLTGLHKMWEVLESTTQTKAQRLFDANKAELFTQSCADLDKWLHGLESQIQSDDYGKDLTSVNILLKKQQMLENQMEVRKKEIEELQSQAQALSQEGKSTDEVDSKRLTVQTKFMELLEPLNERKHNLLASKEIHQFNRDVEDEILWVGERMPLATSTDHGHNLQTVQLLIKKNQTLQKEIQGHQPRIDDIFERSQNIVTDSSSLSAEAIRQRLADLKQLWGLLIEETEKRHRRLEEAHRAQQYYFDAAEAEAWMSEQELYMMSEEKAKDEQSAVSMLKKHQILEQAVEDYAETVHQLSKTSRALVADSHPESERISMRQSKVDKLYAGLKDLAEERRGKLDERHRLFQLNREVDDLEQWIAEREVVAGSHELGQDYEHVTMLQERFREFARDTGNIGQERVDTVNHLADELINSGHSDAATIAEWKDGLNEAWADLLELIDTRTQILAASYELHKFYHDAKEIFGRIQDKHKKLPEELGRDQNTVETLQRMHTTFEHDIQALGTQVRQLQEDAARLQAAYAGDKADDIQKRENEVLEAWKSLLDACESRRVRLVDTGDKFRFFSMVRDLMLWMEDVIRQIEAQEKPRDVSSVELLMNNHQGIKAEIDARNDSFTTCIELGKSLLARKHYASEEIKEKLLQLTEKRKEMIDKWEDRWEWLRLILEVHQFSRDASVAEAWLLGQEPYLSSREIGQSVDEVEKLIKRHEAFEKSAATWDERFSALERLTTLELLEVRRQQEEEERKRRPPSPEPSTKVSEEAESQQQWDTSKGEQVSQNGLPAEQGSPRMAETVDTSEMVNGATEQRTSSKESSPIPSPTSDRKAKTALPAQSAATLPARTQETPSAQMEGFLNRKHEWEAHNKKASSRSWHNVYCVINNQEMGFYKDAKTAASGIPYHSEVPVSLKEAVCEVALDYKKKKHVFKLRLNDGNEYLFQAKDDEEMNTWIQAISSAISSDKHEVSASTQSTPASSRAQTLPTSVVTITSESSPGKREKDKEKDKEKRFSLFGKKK
Sequence of SDHA (P31040 whole entry): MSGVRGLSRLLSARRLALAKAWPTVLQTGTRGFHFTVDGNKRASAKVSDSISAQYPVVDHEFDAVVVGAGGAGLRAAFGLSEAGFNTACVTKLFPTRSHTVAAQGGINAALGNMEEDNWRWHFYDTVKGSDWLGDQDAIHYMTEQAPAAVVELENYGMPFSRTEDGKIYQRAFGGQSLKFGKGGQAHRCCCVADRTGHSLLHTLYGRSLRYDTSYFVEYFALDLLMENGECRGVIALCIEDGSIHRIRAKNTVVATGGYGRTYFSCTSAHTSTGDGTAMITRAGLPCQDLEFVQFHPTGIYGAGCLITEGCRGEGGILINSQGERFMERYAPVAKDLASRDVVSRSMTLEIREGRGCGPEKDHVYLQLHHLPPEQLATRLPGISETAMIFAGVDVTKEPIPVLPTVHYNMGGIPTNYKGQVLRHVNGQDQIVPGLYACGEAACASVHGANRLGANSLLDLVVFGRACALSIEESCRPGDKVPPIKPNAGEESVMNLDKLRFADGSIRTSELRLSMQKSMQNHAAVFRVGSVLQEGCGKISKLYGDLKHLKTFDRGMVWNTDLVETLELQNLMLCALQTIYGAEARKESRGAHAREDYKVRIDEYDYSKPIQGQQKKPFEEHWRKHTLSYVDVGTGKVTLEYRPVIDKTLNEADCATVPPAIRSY
Sequence of YWHAE (P62258 whole entry): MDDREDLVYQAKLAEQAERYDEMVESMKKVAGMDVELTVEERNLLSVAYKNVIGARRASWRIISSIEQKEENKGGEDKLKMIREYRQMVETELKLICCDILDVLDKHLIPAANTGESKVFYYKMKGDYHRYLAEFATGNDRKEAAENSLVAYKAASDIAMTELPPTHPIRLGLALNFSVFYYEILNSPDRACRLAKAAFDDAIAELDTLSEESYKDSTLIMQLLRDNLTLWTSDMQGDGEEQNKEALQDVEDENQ
Sequence of SF3A2, Q15428 (Q15428 whole entry): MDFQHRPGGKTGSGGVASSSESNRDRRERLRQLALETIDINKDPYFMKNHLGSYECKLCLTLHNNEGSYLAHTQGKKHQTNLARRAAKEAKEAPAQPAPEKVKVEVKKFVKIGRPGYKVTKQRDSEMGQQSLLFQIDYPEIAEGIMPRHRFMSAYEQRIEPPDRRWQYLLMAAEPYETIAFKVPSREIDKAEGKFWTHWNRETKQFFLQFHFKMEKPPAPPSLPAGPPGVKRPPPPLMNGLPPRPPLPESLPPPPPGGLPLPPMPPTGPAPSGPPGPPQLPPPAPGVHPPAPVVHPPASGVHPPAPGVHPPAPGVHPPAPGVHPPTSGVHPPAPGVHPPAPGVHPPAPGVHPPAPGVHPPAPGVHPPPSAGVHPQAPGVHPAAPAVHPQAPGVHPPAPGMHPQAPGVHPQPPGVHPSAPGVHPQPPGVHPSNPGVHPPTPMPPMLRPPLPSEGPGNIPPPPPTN
Sequence of SF3A1 (Q15459 whole entry): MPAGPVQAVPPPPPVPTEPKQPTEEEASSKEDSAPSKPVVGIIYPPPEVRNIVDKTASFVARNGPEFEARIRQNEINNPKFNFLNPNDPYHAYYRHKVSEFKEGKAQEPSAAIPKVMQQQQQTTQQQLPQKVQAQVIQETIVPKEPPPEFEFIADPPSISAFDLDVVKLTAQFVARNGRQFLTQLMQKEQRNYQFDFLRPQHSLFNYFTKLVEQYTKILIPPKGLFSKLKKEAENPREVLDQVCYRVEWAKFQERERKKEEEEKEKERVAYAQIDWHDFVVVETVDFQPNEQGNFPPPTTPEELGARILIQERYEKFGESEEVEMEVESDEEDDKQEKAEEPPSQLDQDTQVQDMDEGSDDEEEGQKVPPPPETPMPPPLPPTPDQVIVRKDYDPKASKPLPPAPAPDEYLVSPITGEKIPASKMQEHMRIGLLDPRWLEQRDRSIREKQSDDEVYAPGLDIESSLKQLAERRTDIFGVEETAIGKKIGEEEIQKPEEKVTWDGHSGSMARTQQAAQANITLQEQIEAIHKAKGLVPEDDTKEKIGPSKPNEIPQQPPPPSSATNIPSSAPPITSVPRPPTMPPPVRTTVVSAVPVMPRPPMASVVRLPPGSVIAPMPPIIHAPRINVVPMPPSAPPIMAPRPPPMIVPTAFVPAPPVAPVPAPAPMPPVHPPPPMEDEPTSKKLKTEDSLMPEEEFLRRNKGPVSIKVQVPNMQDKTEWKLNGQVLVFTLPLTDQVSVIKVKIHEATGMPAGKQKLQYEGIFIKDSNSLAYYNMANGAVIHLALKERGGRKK
Sequence of YWHAB (P31946 whole entry): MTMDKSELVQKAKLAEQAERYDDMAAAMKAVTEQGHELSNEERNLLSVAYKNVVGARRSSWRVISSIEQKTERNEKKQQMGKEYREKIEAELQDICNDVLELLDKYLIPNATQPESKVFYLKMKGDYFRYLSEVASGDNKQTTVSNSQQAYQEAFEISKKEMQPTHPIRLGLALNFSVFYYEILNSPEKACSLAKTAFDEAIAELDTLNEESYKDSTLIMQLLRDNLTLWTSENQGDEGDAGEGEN

On to SPTBN1, Q01082, for which the cross-linked residues entry in the test with SPTAN1 was “K1824 - K613”.

Turning to PSMD3, O43242, in the test with TOP1, the cross-linked residues entry is given as “K315 - K666”.

For NEFM, P07197, the cross-linked residues result with VIM is on record as “K139 - K143”.

In the case of YWHAQ, P27348, the results for the cross-linked residues result with YWHAB and in the test with YWHAE were “K85 - K11” and “K68 - K12”, respectively.

Regarding RPS15, P62841, the cross-linked residues entry in the test with SERBP1 is given as “K58 - K327”.

As to SDHB, P21912, the cross-linked residues result in the test with SDHA is “K167 - K167”.

Take PSMA4, P25789: in the test with RPS27A, the cross-linked residues entry is listed as “K239 - K107”.

With SF3A2, Q15428, in the test with SF3A1, the cross-linked residues entry was “K190 - K264”.

RPS10, P46783: in the test with SERBP1, the cross-linked residues result is listed as “K107 - K299”.

For RPL23A, P62750, the cross-linked residues result in the test with SERBP1 is given as “K30 - K68”.

Turning to SRP9, P49458, in the test with RPS7, the cross-linked residues result is reported as “K60 - K160”.
